Experimental data published in PubChem BioAssay (NCI).
About 83,000 compounds went through this panel and 20% of them were active in at least one assay; those are over-represented in the sample as a whole.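 48-hour exposure, single concentration, 96-well plates; percent growth endpoint where 0 means no net growth. Active: below 10.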 Unmarked numbers belong to inactive results. Active and inactive are the calls of the source.

What was measured:
Assay in all cases: NCI-60 one-dose screen, 48 h (100 = growth as untreated, 0 = no growth, -100 = all killed)
Details in all cases: 10 µM unless noted
HCT-15 colon = test system: HCT-15 colon
HT29 colon = test system: HT29 colon
SNB-75 CNS = test system: SNB-75 CNS
SNB-19 CNS = test system: SNB-19 CNS
U251 CNS = test system: U251 CNS
PC-3 prostate = test system: PC-3 prostate
SK-MEL-5 melanoma = test system: SK-MEL-5 melanoma
UACC-62 melanoma = test system: UACC-62 melanoma
LOX IMVI melanoma = test system: LOX IMVI melanoma
SK-MEL-28 melanoma = test system: SK-MEL-28 melanoma
SK-MEL-2 melanoma = test system: SK-MEL-2 melanoma
EKVX NSCLC = test system: EKVX NSCLC
SN12C renal = test system: SN12C renal
UO-31 renal = test system: UO-31 renal
TK-10 renal = test system: TK-10 renal
ACHN renal = test system: ACHN renal
CAKI-1 renal = test system: CAKI-1 renal
A498 renal = test system: A498 renal
CCRF-CEM leukemia = test system: CCRF-CEM leukemia
MOLT-4 leukemia = test system: MOLT-4 leukemia

SMILES | growth (HCT-15 colon) | growth (HT29 colon) | growth (SNB-75 CNS) | growth (SNB-19 CNS) | growth (U251 CNS) | growth (PC-3 prostate) | growth (SK-MEL-5 melanoma) | growth (UACC-62 melanoma) | growth (LOX IMVI melanoma) | growth (SK-MEL-28 melanoma) | growth (SK-MEL-2 melanoma) | growth (EKVX NSCLC) | growth (SN12C renal) | growth (UO-31 renal) | growth (TK-10 renal) | growth (ACHN renal) | growth (CAKI-1 renal) | growth (A498 renal) | growth (CCRF-CEM leukemia) | growth (MOLT-4 leukemia)
CO[C@H]1CC(c2ccc[nH]2)=N[C@]12O[C@@H](C)C[C@@H]1CCCCCCCc3ccc([nH]3)[C@H]12 | 10.4% | 12.3% | 3.5% (active) | 55.4% | 19.7% | 42.2% | -38.4% (active) | -47.8% (active) | -45.1% (active) | 38.6% | -16.2% (active) | 29.4% | 33.6% | -15.6% (active) | 15% | 8.05% (active) | 9.32% (active) | 57.4% | 22.7% | 20.6%
O=C(N/N=C/c1ccccc1Cl)c1ccccc1Nc1ccnc(C(F)(F)F)c1 | 10.4% | 3.22% (active) | -14.5% (active) | 17.1% | 3.95% (active) | 2.99% (active) | -50.7% (active) | -32.7% (active) | 4.1% (active) | 25.7% | -24% (active) | 11.7% | 9.09% (active) | 1.62% (active) | 16.1% | 1.95% (active) | 1.49% (active) | -25% (active) | 11.2% | 2.63% (active)
CCCCCCCCCCCCCC[n+]1ccc2c(C)c3c(c(C)c2c1)c1cc(O)ccc1n3CC | 19.9% | 4.46% (active) | -59.9% (active) | -77.9% (active) | -89% (active) | -88% (active) | -89.9% (active) | -68.5% (active) | -70% (active) | -93.9% (active) | -81.6% (active) | -34.5% (active) | -74.9% (active) | -1.41% (active) | -46.6% (active) | -25.3% (active) | 31.4% | -19.8% (active) | -16% (active) | -44.5% (active)
Oc1c(Cl)cc(Cl)c2ccc(CN3CCNCC3)nc12 | 19.5% | 105% | 45.9% | 41.9% | 26.8% | 40.3% | 42.8% | 33.3% | 45.3% | 62.3% | 66.8% | 48.7% | 42.8% | 3.7% (active) | 56.3% | 31.1% | 21.8% | 63.3% | 36.1% | 39.7%
COc1cccc2cc(N(C)c3nc(C)nc4c3CCC4)ccc12 | 8.06% (active) | 2.44% (active) | 30.5% | 30.4% | 5.05% (active) | 9.9% (active) | -35.5% (active) | 20.3% | 19.3% | 70.7% | 41% | 56.1% | 17.2% | 38.7% | 58% | 27.3% | 18.4% | -11.4% (active) | 15.2% | 14.8%
CNC(=O)c1cc(Oc2ccc3nc(NC(=O)Nc4ccc(F)cc4F)sc3c2)ccn1 | 84% | 58.8% | 19.2% | 71.1% | 37% | 65.9% | 39% | 65.1% | 52.1% | 52.1% | 74.7% | 89.8% | 69.2% | 91.4% | 93.5% | 60.6% | 88.4% | 10.9% | 89.7% | 82.4%
Cc1c(-c2cnc3ccc(Cl)cc3c2C(=O)O)nnn1-c1ccc(Cl)cc1 | 104% | 101% | 95.3% | 93.1% | 97.3% | 98.5% | 106% | 82.5% | 98.8% | 105% | 100% | 121% | 89.5% | 79% | 101% | 94.6% | 95.8% | 118% | 94% | 94.1%
C#CC(F)(F)[C@]1(O)CCC2C3CCC4=CC(=O)CCC4=C3[C@@H](c3ccc(N(C)C)cc3)C[C@@]21C (stereo not given in full) | 90% | 87.9% | 73.9% | 98.6% | 89.3% | 66% | 84% | 81% | 96.2% | 109% | 91.8% | 90.4% | 104% | 76.3% | 89.7% | 99.4% | 86.4% | 87.9% | 56.7% | 75.4%
Cn1ccnc1C(=O)/C=C/c1ccc(C(=O)Nc2ccccc2F)cc1 | 14.2% | 10.9% | 56.2% | 21.1% | 10.5% | 25.1% | 83.7% | 37.3% | -41.1% (active) | 59.2% | 76.2% | 32.4% | 8.08% (active) | 34.9% | 44.7% | 21.1% | 25.8% | 17.9% | 3.74% (active) | 12.1%
CN(C)CC1C(=O)O[C@H]2[C@H]1CC/C(COC(=O)NCc1ccc(Cn3c(=O)sn(CCCI)c3=O)cc1)=C\CC[C@@]1(C)O[C@@H]21 (stereo not given in full) | 5.27% (active) | -80.4% (active) | 71.8% | 89.9% | 84.7% | 66.5% | 64.2% | 15.9% | -75.8% (active) | -80.3% (active) | 63.3% | 89.7% | 18.9% | 1.41% (active) | -63.3% (active) | -48.8% (active) | -63.8% (active) | 105% | -10.1% (active) | -1.36% (active)
Cc1nn(C)c2ncnc(Nc3ccccc3Br)c12 | 101% | 97.7% | 111% | 101% | 95.3% | 102% | 97.7% | 93.3% | 101% | 102% | 100% | 60.6% | 98.8% | 96.8% | 97% | 106% | 102% | 71.4% | 93.3% | 95.9%
COc1cccc(C2C3=C(COC3=O)N(CCO)c3cc4c(cc32)OCCO4)c1 (stereo not given) | 2.89% (active) | -30.7% (active) | -14.1% (active) | 9.81% (active) | 2.46% (active) | 20.3% | -12.1% (active) | 24.8% | 22.1% | 38.7% | 78.1% | 39.7% | 31% | 75% | 66.9% | 24.8% | 41.6% | -21.8% (active) | 11.5% | 11.8%
CCOC(=O)c1c(N)sc2cc(O)ccc12 | 97.1% | 104% | 86.7% | 106% | 98.9% | 103% | 104% | 92.3% | 96.5% | 92.7% | 110% | 106% | 101% | 83% | 101% | 98.2% | 97.7% | 104% | 111% | 84.5%
COc1ccc(-n2c(=O)n(-c3ccc(-c4nc5ccc(F)cc5s4)cc3)c(=O)c3cccnc32)cc1 | 101% | 87.3% | 75.2% | 98.5% | 96.9% | 94.5% | 101% | 87.4% | 99.5% | 107% | 103% | 91.6% | 100% | 75.6% | 119% | 103% | 85.3% | 98.2% | 102% | 97.7%
C=CCNc1nc(O)c(/C=C2\C=Nc3ncccc32)s1 | 24.7% | 26.4% | -67.3% (active) | 11% | 0.764% (active) | 12.6% | 2.01% (active) | 9.75% (active) | 0.553% (active) | -2.4% (active) | -8.35% (active) | 30.5% | 24% | 3.09% (active) | 1.67% (active) | -1.22% (active) | 30.2% | -34.5% (active) | 7.13% (active) | 5.78% (active)
